In the supplement of paper PMC6555819:

Columns and labels:
Experiment in all cases: PBM binding z-score (relative to random genomic background probes); higher = stronger binding; sequences stand for … in GC…GCGATTGACAGCGTAGAATGAAGG
[1] = test system: FXR:RXRa (NR concentration 270 nM, RXRa partner concentration 90 nM)
Method in brief: (§1)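 Custom Agilent 4×180K protein-binding microarrays carried double-stranded probes. Their 34-nt variable regions held direct-repeat seeds, single-nucleotide variants, half-site ablations and random human genomic background sequences. Arrays were incubated 1 h with ligand-free nuclear receptor dimers in PBS pH 7.4, 2% milk, 0.02% Triton X-100, 1 mM DTT, 0.2 mg/mL BSA and 0.4 mg/ml salmon testes DNA. Antibodies against each partner (one per run) detected binding, and scanned fluorescence was regression-normalized. Binding z-scores use random background probes as reference.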

[2] = test system: LXRa:RXRa (NR concentration 270 nM, RXRa partner concentration 90 nM)
Method in brief: as §1

[3] = test system: LXRa homodimer (NR concentration 270 nM)
Method in brief: as §1

[4] = test system: LXRb:RXRa (NR concentration 270 nM, RXRa partner concentration 90 nM)
Method in brief: as §1

[5] = test system: LXRb homodimer (NR concentration 270 nM)
Method in brief: as §1

[6] = test system: PPARa:RXRa (NR concentration 270 nM, RXRa partner concentration 90 nM)
Method in brief: as §1

[7] = test system: PPARg:RXRa (NR concentration 180 nM, RXRa partner concentration 90 nM)
Method in brief: as §1

[8] = test system: PPARg:RXRa 270nM:90nM, anti-RXR (NR concentration 270 nM, RXRa partner concentration 90 nM)
Method in brief: as §1

[9] = test system: PPARg:RXRa 30nM:10nM, anti-RXR (NR concentration 30 nM, RXRa partner concentration 10 nM)
Method in brief: as §1

[10] = test system: PPARg:RXRa 90nM:30nM, anti-RXR (NR concentration 90 nM, RXRa partner concentration 30 nM)
Method in brief: as §1

Sequence | PBM binding z-score [1] | PBM binding z-score [2] | PBM binding z-score [3] | PBM binding z-score [4] | PBM binding z-score [5] | PBM binding z-score [6] | PBM binding z-score [7] | PBM binding z-score [8] | PBM binding z-score [9] | PBM binding z-score [10]
AGAACGAGGGCACGCTGGGTTGATAGCAGAGTAG | 1.04 | 0.969 | -0.399 | 0.12 | -0.802 | 2.11 | 2.01 | 1.91 | 0.228 | 1.15
TCAGACAGGTGACGGTAACTCAGGTACGCAGTCG | -0.0449 | 0.58 | -0.354 | 0.0924 | -0.599 | 0.857 | 0.69 | 1.72 | 3.16 | 2.51
ATCCCTAGGTAAAAGTTCAGTGAATCCCGAGGAT | 0.811 | 1.11 | 0.954 | 0.838 | 0.347 | 2.71 | 3.92 | 4.85 | 3.04 | 4.55
CGTGCAAGGTCAGCAGGTCAGTGAAAGCGACGTG | 6.34 | 4.37 | 0.442 | 3.25 | -0.32 | 5.48 | 4.89 | 4.92 | 1.7 | 3.51
CGTCCAAGGTCGATGCTAGGTCAGTGAAAGCATT | 1.61 | 1.91 | -0.14 | 1.33 | -0.866 | 1.81 | -0.125 | 0.529 | -0.65 | -0.0604
GCTAGTTGGTCAGTACAAGGTCACACACCGGTCG | 2.58 | 2.63 | 2.97 | 2.59 | 0.352 | 3.05 | 1.38 | 1.94 | 0.146 | 1.33
CCTGCTATGTCAATGGTCAGCTAAAGCAGCTCGC | -0.419 | -0.17 | -0.882 | -0.227 | -0.272 | -0.207 | 0.344 | 1.53 | -0.198 | 0.923
GCTGCTAGGACAGGTTGGTCAGCTAACGGGTACG | -0.662 | -0.909 | -0.343 | -0.926 | -0.654 | -0.661 | 0.0442 | -0.697 | -1.16 | -0.722
TGAATGAGGTTATAAGATCAGGGAGCGTTGCAAA | 1.22 | 1.19 | -0.626 | 0.707 | -0.471 | 2.63 | 1.63 | 1.91 | 0.643 | 1.55
ATCTCTAGGTCACCAAGTTCAGTGAATGCCGAAC | 4.67 | 5.17 | 4.93 | 3.52 | 2.23 | 4.74 | 7.04 | 6.1 | 3.59 | 5.18
ATCTCTAGGTAAGAGTTCAGTGAATCCCGAGGAT | 0.291 | 1.13 | 0.982 | 0.873 | 0.69 | 3.22 | 5.23 | 6.11 | 4.98 | 6.44
CAAACTAGGTCACGAAAAGTCAAAGTCGAATGAC | 4.52 | 5.32 | 0.989 | 3.22 | 0.716 | 5.53 | 9.43 | 7.43 | 5.91 | 7.51
TAGCCTAGGTCAGATCGGGTCAGTATACGCTATA | 2.96 | 2.75 | 0.202 | 2.43 | -0.00739 | 2.8 | 1.19 | 1.5 | 0.171 | 1.08
ACAGACGGGTGAGTGAAGGTAACTCAGCTGGACG | 0.431 | -0.164 | -0.31 | -0.488 | -0.833 | 0.0344 | 0.424 | -0.249 | -0.296 | -0.268
TCTTGTAGATCAACAGGAGGTTATGAAAGATCGA | 0.335 | 1.2 | 0.215 | 0.914 | -0.0997 | 1.2 | 0.228 | 1.25 | 2.43 | 1.78
CAAACTAGGTCAACAGGTCAAAGTCCGCTTCCCG | 6.05 | 5.38 | 3.92 | 4.38 | 1.14 | 6.02 | 9.26 | 7.93 | 6.55 | 8.02
TCTTGTAGATCAACAGAAGGTTAAGAAAGATCGA | 0.396 | 1.11 | 0.0845 | 0.953 | -0.0831 | 1.27 | 0.104 | 1.35 | 2.82 | 2.04
TCTGCTAGGTCAACGATGGTCAGCAAATCTGCTA | 3.33 | 2.48 | -0.168 | 1.69 | -0.321 | 3.27 | 2.79 | 3.15 | 2.13 | 2.56
GATACCGGGTCAAGGCCAGAGTACGCGTATTGAT | 4.87 | 2.87 | -0.172 | 2.45 | -1.08 | 5.08 | 5.25 | 4.57 | 1.31 | 3.21
CCTTACGGGTCACTCCAGGTAATAGCATCGGAGT | 5.01 | 5.21 | 0.164 | 3.31 | 0.11 | 4.59 | 3.75 | 3.97 | 1.47 | 2.94
CCTTACGGGTAAAGGTTATAGCACGGGTGGTACG | 1.2 | 1.69 | 0.37 | 1.19 | -0.173 | 3.02 | 2.95 | 4.67 | 2.06 | 3.73
GCAGACAGGTGAAAAGCAGGTAACTCAGGGTGGC | -0.224 | -0.0671 | -0.495 | -0.319 | -0.696 | 0.507 | 0.376 | 0.014 | -0.488 | -0.253
CCTCCAAGGTCAGCAGGTCAGTGAAAGCGACGTG | 5.51 | 3.58 | 0.385 | 2.93 | 0.111 | 4.67 | 4.14 | 4.24 | 1.49 | 2.93
